# Screening results deposited in PubChem BioAssay by National Center for Advancing Translational Sciences (NCATS).
# VDR inh = inhibitors of human vitamin D receptor; 400,000 tested, 0.93% active; AID 504847; P11473; VDR-SRC2-3 peptide fluorescence polarization, 2 h; Potency, µM, hits mostly inhibitors
# Target sequence (P11473 whole entry, looked up): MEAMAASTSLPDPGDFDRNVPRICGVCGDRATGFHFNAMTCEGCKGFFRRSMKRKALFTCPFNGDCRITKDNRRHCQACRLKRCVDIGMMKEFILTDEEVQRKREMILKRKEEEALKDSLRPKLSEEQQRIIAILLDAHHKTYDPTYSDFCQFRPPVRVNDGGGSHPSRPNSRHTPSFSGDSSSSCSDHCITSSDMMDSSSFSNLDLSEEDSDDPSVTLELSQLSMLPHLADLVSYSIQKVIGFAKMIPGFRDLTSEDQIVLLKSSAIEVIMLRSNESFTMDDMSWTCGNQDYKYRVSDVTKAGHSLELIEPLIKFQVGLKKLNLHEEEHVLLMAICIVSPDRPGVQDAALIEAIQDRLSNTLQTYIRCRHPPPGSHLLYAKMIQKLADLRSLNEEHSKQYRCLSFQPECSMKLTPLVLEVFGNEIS
#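 Fluorescence polarization assay of small-molecule disruption of VDR binding to coregulator peptide SRC2-3. Compounds and controls pin-transferred, then read after 2 h incubation at ambient room temperature.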
# TDP1 block = TDP1 (human) enzyme inhibition. Potency, µM (top dose mostly 130 µM), actives largely listed as inhibitors. Q9NUW8. AID 485290. 350,000 tested, 0.28% active. recombinant TDP1, AlphaScreen DNA substrate cleavage; note: nearly all actives have a fitted effect of over 40% in size
#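 Recombinant E. coli-expressed Tdp1 (1 nM) preincubated with compound 15 min at RT, then 5'-biotin/3'-phosphotyrosine-FITC DNA substrate (15 nM) added for 5 min. AlphaScreen beads (10 ug/ml) added, 10 min RT; tyrosine-FITC cleavage read as signal loss.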
# TDP1 cell CPT = growth inhibition of DT40 Tdp1-/-;hTDP1 cells with camptothecin (screen for TDP1 inhibitors). 420,000 tested, 12% active. Potency, µM (doses to about 46.2 µM), actives largely listed as inhibitors. AID 686979. chicken DT40 Tdp1-/-;hTDP1 cells + 20 nM CPT, ATP luminescence, 48 h; note: nearly all actives have a fitted effect of over 55% in size
#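 Cell growth measured by CellTiter-Glo luminescence after a minimum 48 h, 37 C compound exposure with 20 nM CPT in Tdp1-knockout DT40 cells stably expressing hTDP1, seeded 400/well; qHTS titration format.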
# PLK1 PBD block = PLK1 (human) polo-box domain binding inhibition | 360,000 tested, 2.8% active | Potency, µM, most hits filed as inhibitors | P53350 | Plk1 PBD binding of FITC phosphopeptide, fluorescence polarization; note: series mostly up to about 57 µM; nearly all actives have a fitted effect of over 65% in size
# GCN5L2 inh = blocks human GCN5L2 histone acetyltransferase; 390,000 tested, 0.21% active; Q92830; Potency, µM (highest dose often 58.9 µM), most hits filed as inhibitors; GCN5L2 HAT assay, ThioGlo1 CoA-SH fluorescence
#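 Preincubate 20nM GCN5L2 with compound 15 min, RT → add 50uM ThioGlo1 + 75uM H3(1-25) + 70uM acetyl-CoA → read fluorescence 0 and 20 min. Primary qHTS; fluorescent artifacts likely.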
# TDP1 cell noCPT = qHTS for Inhibitors of human tyrosyl-DNA phosphodiesterase 1 (TDP1): qHTS in cells in absence of CPT; DT40 Tdp1-/- hTDP1 cells, no CPT, ATP luminescence, 48 h; Potency, µM (titrated, usually from 46.2 µM), most hits filed as inhibitors; 420,000 tested, 15% active; AID 686978, 2013; note: nearly all actives have a fitted effect of over 55% in size
#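 Growth kinetics read by CellTiter-Glo luminescence after ≥48 hr at 37 °C. Cells: DT40 Tdp1-/- stably carrying human TDP1, 400 per well, compound exposure in the absence of CPT (DMSO vehicle).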
# Hits are given with their value; . = inactive; ? = inconclusive; / = no result shown; [ ] = remark or other dose. Shown are actives, neighbours in structure and some others; about 18% of the full set was active somewhere. Calls come from the whole dose curve; as a rule, active = well fitted curve in the direction sought with a large enough effect; inconclusive = small, poorly fitted or top-dose-only effect, or another doubt; inactive = no such curve, though single readings can be large; an effect the other way counts as inactive or inconclusive.
SMILES,VDR inh,TDP1 block,TDP1 cell CPT,PLK1 PBD block,GCN5L2 inh,TDP1 cell noCPT
Cc1nn(C)c(C)c1S(=O)(=O)N(CC(=O)N1CCN(c2ccccc2)CC1)c1ccc(C(C)C)cc1,.,.,16µM,/,.,16µM
Cc1ccc(C)c(OCc2cc(C(=O)N3CCN(C4CCCCC4)CC3)no2)c1,/,/,?,.,/,?
COc1ccc(N(CC(=O)N2CCN(c3ccc(F)cc3)CC2)S(=O)(=O)c2c(C)nn(C)c2C)cc1,.,.,?,/,.,23µM
O=C(Nc1cccc(F)c1)C1CCN(c2nc3ccccc3[nH]2)CC1,.,.,23.1µM,/,.,?
CCOc1ccccc1NC(=O)C1CCC(CNS(=O)(=O)c2ccc3c(c2)CCCC(=O)N3)CC1 (stereo unspecified),.,.,?,/,.,23µM
CCN(CC)C(=O)C1CCCN(c2ncnc3c2c(-c2ccccc2)cn3-c2cccc(C)c2)C1 (stereo unspecified),.,.,14.6µM,/,.,?
CCc1nn(CC(=O)N2CCC(C)CC2)c(=O)c2cc3occc3n12,.,.,.,/,.,.
CCCCCOC(=O)C1=C(C)Nc2nnnn2C1c1ccccc1Cl (stereo unspecified),.,.,?,.,.,21µM
O=C(c1cccc(C(F)(F)F)c1)N1CCOC12CCN(c1ncc(C(F)(F)F)cc1Cl)CC2,.,.,23.1µM,.,/,23.1µM
CCC(=O)N1c2ccccc2NC2=C(C(=O)CC(C)(C)C2)C1c1ccc(O)c(OC)c1 (stereo unspecified),.,/,.,.,.,.
CC(=O)N1c2ccc(S(=O)(=O)NCCC(=O)NCc3ccc(Cl)cc3)cc2CC1C (stereo unspecified),.,.,?,.,.,15µM
Nc1c(C(=O)Nc2ccc3c(c2)OCCO3)nnn1Cc1cccc(Cl)c1,.,.,?,.,.,16.4µM
CCC(C)NC(=O)CSc1nc2cc3c(cc2c(=O)n1CCCCCC(=O)NCc1ccc2c(c1)OCO2)OCO3 (stereo unspecified),.,.,.,/,.,.
COc1ccccc1C1c2c(-c3ccc(Cl)cc3)n[nH]c2C(=O)N1c1ccc(C)cc1 (stereo unspecified),.,.,?,/,.,?
O=C(NCCO)Nc1ccc2nc(-c3ccco3)c(-c3ccco3)nc2c1,/,.,/,/,?,/
Cc1cc(C(=O)NC2CCCN(Cc3ccccc3F)C2)no1 (stereo unspecified),.,.,.,.,.,.
Cc1ccccc1NC(=O)c1c(C)oc2ccc(O)c(CN3CCCC(C)C3)c12 (stereo unspecified),.,.,10µM,/,.,21µM
Cc1nn(-c2ccccc2)c(-n2cccc2)c1C(=O)NCCc1ccc(Cl)cc1,.,.,21µM,/,.,?
COc1ccc(NC(=O)c2cccs2)cc1,.,.,.,.,.,?
COc1cc(OC)c(OC)cc1/C=C/c1nc2ccccc2o1,/,/,?,/,/,13µM
CCc1ccc2oc(-c3cccc(NC(=O)c4cc5ccccc5o4)c3)nc2c1,.,.[12.3 µM],?,/,.,?
CCSc1nnc(NC(=O)c2csc3c2CCC(C)C3)s1 (stereo unspecified),.,.,18µM,.,.,?
O=C(Cn1ncc2c([nH]c3ccccc32)c1=O)NCc1cccc(Cl)c1,.,.,.,/,.,.
O=C(OCc1ccco1)c1ccc2c(c1)N(Cc1cccc(F)c1)C(=O)c1ccccc1S2,.,.,/,/,.,/
CN(C)Cc1csc(Nc2ccc(C(F)(F)F)cn2)n1,/,/,25.9µM,.,/,.
SMILES,VDR inh,TDP1 block,TDP1 cell CPT,PLK1 PBD block,GCN5L2 inh,TDP1 cell noCPT
CC(Oc1ccccc1)C(=O)N1CCN(S(=O)(=O)c2ccc(OC(F)(F)F)cc2)CC1 (stereo unspecified),/,/,18µM,.,/,?
CCOc1ccc(C(c2c(NC(=O)c3ccco3)sc(C)c2C)N2CCOCC2)cc1 (stereo unspecified),.,.,23.1µM,.,.,?
CC1CN(C(=O)c2nn(C)cc2[N+](=O)[O-])CC(C)O1 (stereo unspecified),.,.,?,12µM,.,?
Cc1ccc(CSc2nnc(CNc3ccc(F)cc3)o2)cc1,.,.,.,?,.,.
COCCC(=O)N1CCC(Oc2ccc(C(=O)N3CCCC(COC)C3)cc2)CC1 (stereo unspecified),.,.,.,.,.,.
CCOC(=O)[C@]12CCC=C1N(Cc1ccc(Cl)cc1Cl)C(=O)[C@H](CC(=O)NCCCOC)C2,/,/,?,.,/,16µM
Cc1nc(CNS(=O)(=O)c2cccc(F)c2)cs1,.,.,.,.,.,.
Nc1c(C(=O)N2CCOCC2)sc(=S)n1-c1ccccc1,50µM,.,?,11µM,.,?
CC(C)N1CCc2c(sc(NC(=O)c3ccc4ccccc4c3)c2C(N)=O)C1,.,.,15µM,.,.,?
CC(C)C[C@H]1CNC(=S)N1CC1CCCN1C[C@H](CC(C)C)N1C[C@H](CC(C)C)N(CC2CCCCCC2)C1=S (stereo partly specified),.,/,18.4µM,.,/,16.4µM
COCCn1c(=O)c(-c2ccc(Cl)cc2)nc2cnc(Oc3ccccc3)nc21,.,/,.,/,?,.
COCC(=O)OCC(=O)c1cc(C)n(-c2ccc(Br)cc2)c1C,.,.,?,17µM,.,.
COc1ccc(Cc2nc3ccc(C(=O)N(C)C(C)c4ccon4)cc3o2)cc1 (stereo unspecified),.,.,?,.,.,.
COC(=O)[C@]12CCCCC=C1N(Cc1ccccc1)C(=O)[C@H](CC(=O)NCc1ccccc1)C2,/,/,?,.,/,?
Cc1ccc(-n2ncc(C(=O)NCc3ccccc3)c2C2CCN(C(=O)OC(C)(C)C)CC2)cc1,.,?,21µM,/,.,?
CC(=NNC(=S)N1CC2CCC(CC2)C1)c1cnccn1,.,/,.,.,/,.
Cc1ccc(C(=O)c2cc([N+](=O)[O-])ccc2N2CCOCC2)cc1,.,.,2.06µM,.,.,2.06µM
CC1=CC2=NC(=O)/C(=C\c3cccn3CCOc3ccccc3C)C(=N)N2O1,.,.,21µM,27µM,.,?
O=C(NNc1ccccc1C(F)(F)F)c1sccc1Br,?,.,.,.,.,.
c1nc(NCC2CCCO2)c2ccc(-c3ccc4c(c3)OCO4)cc2n1 (stereo unspecified),/,.,/,/,/,/
CCN1CCN(C(=O)c2ccccc2NC(=O)c2ccc(Cl)cc2)CC1,.,.,.,.,.,.
Cc1cccc(N2CCN(C(=O)Cn3c(=O)c4cccn4c4ccc(F)cc43)CC2C)c1 (stereo unspecified),.,.,18.4µM,/,.,18.4µM
